# Source: PubChem BioAssay (NCATS)
# Where “and” joins values, the source holds several entries; their conditions need not be identical. Identical values can stand only once. Inconclusive results are not listed. Entries that show only a call come without a potency. A number with no mark means an inactive call. Calls of active or inactive are those of the source. The call rests on the fitted dose curve; in most records, active means well fitted inhibition curve with a large enough effect; inconclusive means small, poorly fitted or top-dose-only effect; inactive means flat fitted curve, though single readings scatter.
# Tests used:
# HEK293 = assay: Cytotoxic Profiling of Annotated Libraries Using Quantitative High-Throughput Screening (AID 1296008); conditions: Five cell lines viability, CellTiter-Glo ATP luminescence, 48-72 h; max response: hits give low values
# How it was run: (§1)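 Compounds were pin-transferred onto cells and incubated 48 or 72 hr at 37 degree Celsius, 95% humidity. CellTiter-Glo was added, plates sat 10 min at room temperature, then ATP-coupled luminescence was imaged as the viability read-out.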
# KB-3-1 = assay: as above; conditions: Five cell lines viability, CellTiter-Glo ATP luminescence, 48-72 h; max response: hits give low values
# How it was run: as §1
# GB4 = assay: qHTS profiling for inhibitors of Plasmodium falciparum proliferation (AID 504749); conditions: P. falciparum in erythrocytes, SYBR Green DNA, 72 h; series mostly up to 28.7 µM
# How it was run: (§2)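 Quantitative HTS: compounds pinned into medium, infected erythrocytes added (0.3% parasitemia, 2.5% hematocrit), 72 h culture at 37 C under 5% CO2. Saponin/Triton lysis with SYBR Green I, overnight RT, then fluorescence read.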
# HB3 = assay: as above; conditions: P. falciparum in erythrocytes, SYBR Green DNA, 72 h; series mostly up to 28.7 µM
# How it was run: as §2
# JCK = assay: as above; conditions: P. falciparum in erythrocytes, SYBR Green DNA, 72 h; series mostly up to 28.7 µM
# How it was run: as §2
# P94_40 = assay: as above; conditions: P. falciparum in erythrocytes, SYBR Green DNA, 72 h; series mostly up to 28.7 µM
# How it was run: as §2
# PC26 = assay: as above; conditions: P. falciparum in erythrocytes, SYBR Green DNA, 72 h; series mostly up to 28.7 µM
# How it was run: as §2
# PC49 = assay: as above; conditions: P. falciparum in erythrocytes, SYBR Green DNA, 72 h; series mostly up to 28.7 µM
# How it was run: as §2
# SC27B = assay: as above; conditions: P. falciparum in erythrocytes, SYBR Green DNA, 72 h; series mostly up to 28.7 µM
# How it was run: as §2
# TAB113 = assay: as above; conditions: P. falciparum in erythrocytes, SYBR Green DNA, 72 h; series mostly up to 28.7 µM
# How it was run: as §2
# CRL-7250 = normal cell line; assay: Cytotoxic Profiling of Annotated Libraries Using Quantitative High-Throughput Screening (AID 1296008); conditions: Five cell lines viability, CellTiter-Glo ATP luminescence, 48-72 h; max response: hits give low values
# How it was run: as §1
# HaCat = assay: as above; conditions: Five cell lines viability, CellTiter-Glo ATP luminescence, 48-72 h; max response: hits give low values
# How it was run: as §1
# ICS = assay: qHTS profiling for inhibitors of Plasmodium falciparum proliferation (AID 504749); conditions: P. falciparum in erythrocytes, SYBR Green DNA, 72 h; series mostly up to 28.7 µM
# How it was run: as §2
# N140 = assay: as above; conditions: P. falciparum in erythrocytes, SYBR Green DNA, 72 h; series mostly up to 28.7 µM
# How it was run: as §2
# P93_24 = assay: as above; conditions: P. falciparum in erythrocytes, SYBR Green DNA, 72 h; series mostly up to 28.7 µM
# How it was run: as §2
# PAD = assay: as above; conditions: P. falciparum in erythrocytes, SYBR Green DNA, 72 h; series mostly up to 28.7 µM
# How it was run: as §2
# TAB109 = assay: as above; conditions: P. falciparum in erythrocytes, SYBR Green DNA, 72 h; series mostly up to 28.7 µM
# How it was run: as §2
# TAB165 = assay: as above; conditions: P. falciparum in erythrocytes, SYBR Green DNA, 72 h; series mostly up to 28.7 µM
# How it was run: as §2
# W2 = assay: as above; conditions: P. falciparum in erythrocytes, SYBR Green DNA, 72 h; series mostly up to 28.7 µM
# How it was run: as §2
# PC15 = assay: as above; conditions: P. falciparum in erythrocytes, SYBR Green DNA, 72 h; series mostly up to 28.7 µM
# How it was run: as §2
# Further: nearly all actives have a fitted effect of over 60% in size.
# Potency means the concentration at half of the fitted maximal effect.
smiles,measurement,setting,value
CCCCC1C(=O)N(c2ccccc2)N(c2ccc(O)cc2)C1=O (configuration not stated),Potency,HEK293,4.73 µM (active)
same,max response,KB-3-1,-9.78%
Clc1ccccc1-c1nc(-c2ccncc2)no1,Potency,GB4,inactive
same,Potency,HB3,inactive
same,Potency,JCK,inactive
same,Potency,P94_40,inactive
same,Potency,PC26,inactive
same,Potency,PC49,inactive
same,Potency,SC27B,inactive
same,Potency,TAB113,inactive
same,max response,CRL-7250,-4.27%
same,outcome,HaCat,inactive
same,max response,KB-3-1,12%
CC(=O)O[C@H]1C[C@@]2(C)[C@@H](C[C@@H](O)[C@H]3[C@@]4(C)CC[C@@H](O)[C@@H](C)[C@@H]4CC[C@@]32C)/C1=C(\CCC=C(C)C)C(=O)O,outcome,CRL-7250,inactive
same,max response,HEK293,-11.3%
same,max response,KB-3-1,-11.2%
same,outcome,KB-3-1,inactive
Cc1c(C(=O)O)c(O)cc2c1C(=O)c1c(O)c([C@@H]3O[C@H](CO)[C@@H](O)[C@H](O)[C@H]3O)c(O)c(O)c1C2=O,max response,HEK293,-35.5%
same,max response,KB-3-1,-19.3%
COc1cc(NC(C)CCCN)c2ncccc2c1 (configuration not stated),max response,CRL-7250,4.62%
same,outcome,HaCat,inactive
same,max response,KB-3-1,20.7%
COc1ccc(/C=C/C(=O)Nc2ccccc2C(=O)O)cc1OC,Potency,HB3,inactive
same,Potency,ICS,inactive
same,Potency,JCK,inactive
same,Potency,N140,inactive
same,Potency,P93_24,inactive
same,Potency,P94_40,inactive
same,Potency,PAD,inactive
same,Potency,PC26,inactive
same,Potency,PC49,inactive
same,Potency,SC27B,inactive
same,Potency,TAB109,inactive
same,Potency,TAB113,inactive
same,Potency,TAB165,inactive
same,max response,CRL-7250,2.22%
same,max response,HEK293,0.531%
same,max response,KB-3-1,-5.53% and 8.2%
CC(N)C(=O)OC(C)(C)Cc1ccc(Cl)cc1 (configuration not stated),Potency,GB4,5.36 µM (active)
same,Potency,HB3,inactive
same,Potency,JCK,inactive
same,Potency,PAD,inactive
same,Potency,W2,4.26 µM (active)
same,max response,CRL-7250,4.4%
same,outcome,HaCat,inactive
same,max response,KB-3-1,3.19%
Nc1nc2ccc([N+](=O)[O-])cc2s1,Potency,HaCat,27.3 µM (active)
same,max response,KB-3-1,-15.7%
Cc1cc(O)c2ccccc2c1O,Potency,HB3,inactive
same,Potency,JCK,inactive
same,Potency,N140,inactive
same,Potency,P93_24,inactive
same,Potency,P94_40,inactive
same,Potency,PAD,inactive
same,Potency,PC15,inactive
same,Potency,PC49,inactive
same,Potency,SC27B,inactive
same,Potency,TAB109,inactive
same,Potency,TAB113,inactive
same,Potency,TAB165,inactive
same,Potency,W2,9.53 µM (active)
same,max response,CRL-7250,-18%
same,outcome,HaCat,inactive
same,max response,KB-3-1,6.5%
CCCCN(CC)c1nc(C)nc2c1c(C)cn2-c1c(C)cc(C)cc1C,max response,CRL-7250,-5.83%
same,max response,HaCat,4.42%
same,max response,KB-3-1,-14.3%
CCN(CC)CCCCNc1ncc2cc(-c3c(Cl)cccc3Cl)c(NC(=O)NC(C)(C)C)nc2n1,Potency,HaCat,20.6 µM (active)
COC(=O)C1=C(C)NC(C)=C(C(=O)OCC(C)=O)C1c1ccccc1[N+](=O)[O-] (configuration not stated),outcome,HEK293,inactive
same,outcome,HaCat,inactive
Cc1onc(-c2c(F)cccc2Cl)c1C(=O)N[C@@H]1C(=O)N2[C@@H]1SC(C)(C)[C@@H]2C(=O)O,max response,CRL-7250,-6.01%
same,outcome,HEK293,inactive
same,max response,KB-3-1,3.63% and 6.4%
same,outcome,KB-3-1,inactive
CCCC(=O)OC[C@@H](OC(=O)CCC)[C@@H](OC(=O)CCC)[C@H](Cn1c2nc(=O)[nH]c(=O)c-2nc2cc(C)c(C)cc21)OC(=O)CCC,Potency,JCK,inactive
same,Potency,PC15,inactive
same,Potency,PC26,inactive
same,Potency,PC49,inactive
same,outcome,CRL-7250,inactive
same,max response,HaCat,4.67%
same,max response,KB-3-1,23.7%
O=C(O)c1ccccc1Nc1cccc(C(F)(F)F)c1,Potency,GB4,inactive
same,Potency,HB3,inactive
same,Potency,ICS,inactive
same,Potency,JCK,inactive
same,Potency,N140,inactive
same,Potency,P93_24,inactive
same,Potency,P94_40,inactive
same,Potency,PAD,inactive
same,Potency,PC15,inactive
same,Potency,PC26,inactive
same,Potency,PC49,inactive
same,Potency,SC27B,inactive
same,Potency,TAB109,inactive
same,Potency,TAB113,inactive
same,Potency,TAB165,inactive
same,Potency,W2,inactive
same,max response,CRL-7250,0.849%
same,max response,HEK293,3.56%
O=C1CN(/N=C/c2ccc([N+](=O)[O-])o2)C(=O)N1,outcome,CRL-7250,inactive
same,max response,HaCat,1.83%
same,max response,KB-3-1,-3.33%
COc1cc(CNC(=O)CCCC/C=C/C(C)C)ccc1O,Potency,GB4,inactive
same,Potency,HB3,inactive
same,Potency,ICS,inactive
same,Potency,JCK,inactive
same,Potency,N140,inactive
same,Potency,P93_24,inactive
same,Potency,P94_40,inactive
same,Potency,PAD,inactive
same,Potency,PC15,inactive
same,Potency,PC26,inactive
same,Potency,PC49,inactive
same,Potency,SC27B,inactive
same,Potency,TAB109,inactive
same,Potency,TAB113,inactive
same,Potency,TAB165,inactive
same,Potency,W2,inactive
same,max response,CRL-7250,3.92%
same,max response,HEK293,-1.55%
same,max response,KB-3-1,-0.699%
same,outcome,KB-3-1,inactive
